Results reported in PubChem BioAssay (Tox21).
Results filed as inconclusive are left out. A call without a number means that no potency is given here. Unmarked numbers belong to inactive results. Calls of active or inactive are those of the source. Calls come from the whole dose curve; as a rule, active = well fitted cell-killing curve with a large enough effect in the repeat runs; inconclusive = weak or mixed curves, or effect the other way; inactive = flat fitted curve, though single readings scatter.

Experiment: qHTS RealTime-Glo MT Cell Viability Assay in HEK293 cells - 8 hour (AID 1224887); note: top concentration of the series differs between compounds; nearly all actives have a fitted effect of over 50% in size
Conditions: RealTime-Glo luminescence; series mostly up to 76.8 µM
Source text: U.S. Tox21 Program National Center for Advancing Translational Sciences [NCATS] NIH Chemical Genomics Center [NCGC] U.S. Environmental Protection Agency [EPA] National Institutes of Environmental Health Sciences [NIEHS] National Toxicology Program [NTP] U.S. Food and Drug Administration [FDA] Tox21 Assay Overview: Measure of cell viability is critical in the cell-base assay. Analysis of cell viability is necessary for the characterization of cell responses to cytotoxic drugs and environmental stress. A RealTime-Glo MT Cell Viability Assay to monitor cell viability in real time of continues cell culture during 40 hours of compound treatment was used to screen Tox21 10K library compounds in Hek293 cells. The RealTime-Glo MT Cell Viability Assay is a nonlytic, homogeneous, bioluminescent method to measure cell viability in real time using a simple, plate-based method. The assay involves adding NanoLuc luciferase and a cell-permeant prosubstrate to cells in culture. Viable cells reduce the proprietary prosubstrate to generate a substrate for NanoLuc luciferase. This substrate diffuses from cells into the surrounding culture medium, where it is rapidly used by the NanoLuc Enzyme to produce a luminescent signal. The signal correlates with the number of viable cells, making the assay well suited for cytotoxicity studies.
Tox21 Assay Protocol Summary: The mixture of Hek293 cell suspension and reagents were dispensed at 600cells/6 ul/well in 1536-well tissue culture treated black solid bottom plates using a Multidrop dispenser. After the assay plates were incubated at a 37 C/5% CO2 incubator for 5 hours, 23 nL of compounds dissolved in DMSO, positive and negative controls was transferred to the assay plate by a pintool work station. The plates were incubated at 37 C for 40 hours. The luminescence intensity were measured at 0h, 8h, 16h, 24h, 32h and 40h time points using ViewLux plate reader during compound treatment.

SMILES | Potency | activity change, negative = cytotoxicity
COCc1ccc(COC)cc1 | inactive | 
C=C(C)[C@H]1CC=C(C)CC1 | inactive | 
C[C@H]1O[C@@H](n2cc(F)c(=O)[nH]c2=O)[C@H](O)[C@@H]1O | inactive | 
O=S(=O)(O)c1ccccc1O | inactive | 
O=C(O)c1ccc[n+]([O-])c1 | inactive | 
C=C(C)C(=O)NCCC[N+](C)(C)C | inactive | 
CC(C)COC(=O)C(C)C | inactive | 
C=C(C)C(=O)OCCCCCCCCCCCCCCCCCC |  | 4.13% [at 15.8 µM]
Cc1nccn1CC1CCc2c(c3ccccc3n2C)C1=O (stereo not given) | inactive | 
NS(=O)(=O)c1cc2c(cc1Cl)NC(CSCc1ccccc1)=NS2(=O)=O | inactive | 
CC12CCC(CC1=O)C2(C)C (stereo not given) | inactive | 
Cc1nc(-c2ccc(OCC(C)C)c(C#N)c2)sc1C(=O)O | inactive | 
OC/C=C/c1ccccc1 | inactive | 
OC1OC[C@@H](O)[C@H](O)[C@H]1O (stereo not given in full) | inactive | 
CC(CCO)CCCC(C)(C)O (stereo not given) | inactive | 
CCCCc1ccc2cccc(S(=O)(=O)O)c2c1 | inactive | 
O=C(O)c1ccccc1-c1ccc(C(F)(F)F)cc1 | inactive | 
CCn1cc(C(=O)O)c(=O)c2cc(F)c(N3CCN(C)CC3)cc21 |  | 7.74% [at 15.8 µM]
CCC(=O)c1cccc(Cl)c1 | inactive | 
CCN1CCCC(OC(=O)C(c2ccccc2)c2ccccc2)C1 (stereo not given) | inactive | 

SMILES | Potency | activity change, negative = cytotoxicity
Nc1nc2c(ncn2CCC(CO)CO)c(=O)[nH]1 | inactive | 
CC(=O)CCc1ccc(O)cc1 | inactive | 
CSc1ccc(C=O)cc1 | inactive | 
C1=C\CC/C=C\CC/C=C\CC/1 | inactive | 
C=CCn1c(=O)n([C@@H]2O[C@H](CO)[C@@H](O)[C@H]2O)c2nc(N)[nH]c(=O)c21 | inactive | 
CC/C=C\C#N | inactive | 
CCOC(=O)Nc1ccc2c(c1)N(C(=O)CCN1CCOCC1)c1ccccc1S2 | inactive | 
O=c1[nH]c2ccccc2c(=O)n1CCCl | inactive | 
OCC(CO)(CO)COCC(CO)(CO)CO | inactive | 
CNC(=O)c1c(I)c(NC(=O)CCCCC(=O)Nc2c(I)c(C(=O)O)c(I)c(C(=O)NC)c2I)c(I)c(C(=O)O)c1I | inactive | 
CCc1cc(S(=O)(=O)O)c2cc(C(C)C)cccc1-2 | inactive | 
Cn1cnc2c(=O)[nH]c(N)nc21 | inactive | 
CC(C)c1cccc(C(C)C)c1N | inactive | 
CCCCCCCCCCCCI | inactive | 
NC(=O)c1c(Cl)cccc1Cl | inactive | 
Cc1ccc(Nc2ccc(O)c3c2C(=O)c2ccccc2C3=O)cc1 | inactive | 
OCc1ccccn1 | inactive | 
CCCCCN(CCCCC)C(=O)C(CCC(=O)O)NC(=O)c1ccc(Cl)c(Cl)c1 (stereo not given) | inactive | 
Nc1nc(F)nc2c1ncn2[C@@H]1O[C@H](CO)[C@@H](O)[C@@H]1O | inactive | 
Nc1[nH]c(=O)ncc1F | inactive | 
